Assay [1] in a line: antimalarial activity against Dd2 strain (AID 2302;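 active means growth inhibition above 50% at the single 2 µM test dose, taken to imply half-maximal potency below 2 µM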;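 further: 0% = DMSO untreated growth and 100% = chloroquine plus artemisinin killed control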). As to conditions: P. falciparum Dd2 in RBCs, LDH growth readout, 72 h; at 2 µM; hits give high values.
Assay [2] in a line: human hepatoma cell viability loss – ATP luminescence, cytotoxicity control for P. falciparum antimalarial project, primary screen (AID 2303;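 active means inhibition above 50%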;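 further: 0% = DMSO wells and 100% = digitonin-killed cells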). As to conditions: HepG2 viability, 24-48 h, at 10 µM, hits give high values.
Assay [3] has as its target L-lactate dehydrogenase (Plasmodium falciparum (isolate CDC / Honduras)) (UniProt Q27743). The experiment in a line: PfLDH activity inhibition – cell lysate, 3D7 strain, counter-screen for P. falciparum growth inhibition project (AID 2304).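 Further: 0% = vehicle and 100% = reference inhibitor.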 To be noted: P. falciparum 3D7 crude extract, LDH APAD/NBT absorbance; at 2 µM; hits give high values.
Assay [4] can be described thus: inhibition of 3D7 malaria parasite growth – strain 3D7 (AID 2306).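 Further: 0% = DMSO wells and 100% = chloroquine plus artemisinin control wells.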 To be noted: P. falciparum 3D7 erythrocytic growth, LDH absorbance, 72 h; at 2 µM; hits give high values.
For assay [5], the target named is Calcium-dependent protein kinase 1 (Plasmodium falciparum (isolate 3D7)) (UniProt P62344). The experiment in a line: PfCDPK1 kinase inhibitors, biochemical, TCAMS library (AID 1159585; cut-off not given, nearly all actives have IC50 up to about 0.98 µM;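 further: inhibitors leave more ATP so luminescence rises with inhibition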). As to conditions: recombinant PfCDPK1, Kinase-Glo ATP depletion luminescence.
Calcium-dependent protein kinase 1 (Plasmodium falciparum (isolate 3D7)), sequence (P62344 whole entry, looked up): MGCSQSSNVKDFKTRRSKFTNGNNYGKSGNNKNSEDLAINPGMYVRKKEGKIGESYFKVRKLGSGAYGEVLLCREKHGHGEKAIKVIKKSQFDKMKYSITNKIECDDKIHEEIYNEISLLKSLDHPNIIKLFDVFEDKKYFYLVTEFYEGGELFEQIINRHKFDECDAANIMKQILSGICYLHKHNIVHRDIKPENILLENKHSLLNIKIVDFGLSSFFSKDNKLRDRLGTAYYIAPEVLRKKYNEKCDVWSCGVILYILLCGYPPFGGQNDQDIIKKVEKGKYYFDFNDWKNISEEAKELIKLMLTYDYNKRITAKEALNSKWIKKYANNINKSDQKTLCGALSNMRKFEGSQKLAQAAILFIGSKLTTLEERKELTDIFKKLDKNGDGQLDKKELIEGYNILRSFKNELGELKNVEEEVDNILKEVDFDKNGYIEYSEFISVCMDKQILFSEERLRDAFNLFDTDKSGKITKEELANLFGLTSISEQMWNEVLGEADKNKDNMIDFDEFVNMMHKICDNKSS
Assay [6] has as its target Plasmodium falciparum protein kinase 6 (PK6, PF3D7_1337100) (UniProt Q8IDW1). The experiment in a line: PfPK6 kinase inhibitors, biochemical, TCAMS library (AID 1159586). As to conditions: recombinant PfPK6, Kinase-Glo ATP depletion luminescence.
For assay [7], the target named is Protein kinase 7 (PK7), Plasmodium falciparum 3D7 (PF3D7_0213400) (UniProt Q7YTF7). The experiment in a line: inhibition of Plasmodium PK7 catalytic activity – biochemical, TCAMS antimalarial set, Kinase-Glo luminescence (AID 1159587). As to conditions: recombinant PfPK7, Kinase-Glo ATP depletion luminescence.
Protein kinase 7 (PK7), Plasmodium falciparum 3D7 (PF3D7_0213400), sequence (Q7YTF7 1-343): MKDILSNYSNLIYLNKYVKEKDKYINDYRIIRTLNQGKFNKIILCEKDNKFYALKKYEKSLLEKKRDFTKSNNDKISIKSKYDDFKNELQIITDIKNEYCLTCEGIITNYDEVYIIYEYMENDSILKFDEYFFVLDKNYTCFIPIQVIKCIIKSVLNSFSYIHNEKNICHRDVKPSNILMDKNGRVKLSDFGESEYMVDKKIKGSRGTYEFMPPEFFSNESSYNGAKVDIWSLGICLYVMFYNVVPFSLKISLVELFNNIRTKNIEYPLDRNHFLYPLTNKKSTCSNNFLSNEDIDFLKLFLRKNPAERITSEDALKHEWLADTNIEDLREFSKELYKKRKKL
Assay [8] concerns the target Calcium-dependent protein kinase 4 (Plasmodium falciparum (isolate 3D7)) (UniProt Q8IBS5). The experiment in a line: PfCDPK4 kinase inhibitors, biochemical, TCAMS library (AID 1159588; cut-off not given, nearly all actives have IC50 up to about 0.91 µM). To be noted: recombinant PfCDPK4, Kinase-Glo ATP depletion luminescence.

A number with no mark means an inactive call. For some of these results: Potency and affinity values are given separately. The source made the active and inactive calls. Unless noted, how the calls were made is not given here.

The source of these data is PubChem BioAssay.

Calcium-dependent protein kinase 4 (Plasmodium falciparum (isolate 3D7)), sequence (Q8IBS5 whole entry, looked up): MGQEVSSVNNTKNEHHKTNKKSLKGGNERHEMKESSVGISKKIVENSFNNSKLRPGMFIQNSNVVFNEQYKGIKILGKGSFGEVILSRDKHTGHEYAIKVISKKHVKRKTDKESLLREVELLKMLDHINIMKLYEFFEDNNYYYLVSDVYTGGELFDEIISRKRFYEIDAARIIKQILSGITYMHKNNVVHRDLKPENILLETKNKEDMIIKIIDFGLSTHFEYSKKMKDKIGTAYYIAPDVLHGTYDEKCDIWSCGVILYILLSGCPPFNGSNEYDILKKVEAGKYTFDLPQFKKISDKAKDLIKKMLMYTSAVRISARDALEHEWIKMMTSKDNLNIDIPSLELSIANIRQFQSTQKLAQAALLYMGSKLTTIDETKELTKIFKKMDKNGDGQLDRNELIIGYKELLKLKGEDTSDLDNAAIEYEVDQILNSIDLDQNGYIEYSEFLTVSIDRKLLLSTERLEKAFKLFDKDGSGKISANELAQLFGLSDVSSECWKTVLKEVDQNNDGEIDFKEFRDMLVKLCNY
L-lactate dehydrogenase (Plasmodium falciparum (isolate CDC / Honduras)), sequence (Q27743 whole entry, looked up): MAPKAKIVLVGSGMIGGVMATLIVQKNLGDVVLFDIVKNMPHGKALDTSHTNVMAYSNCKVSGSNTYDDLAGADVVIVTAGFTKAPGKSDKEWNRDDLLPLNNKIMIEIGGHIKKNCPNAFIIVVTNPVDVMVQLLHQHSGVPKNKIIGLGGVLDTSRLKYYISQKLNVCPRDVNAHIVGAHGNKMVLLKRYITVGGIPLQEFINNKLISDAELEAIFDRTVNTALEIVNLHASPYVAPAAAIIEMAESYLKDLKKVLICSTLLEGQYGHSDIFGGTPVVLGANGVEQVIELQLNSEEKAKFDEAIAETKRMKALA
Plasmodium falciparum protein kinase 6 (PK6, PF3D7_1337100), sequence (Q8IDW1 1-305): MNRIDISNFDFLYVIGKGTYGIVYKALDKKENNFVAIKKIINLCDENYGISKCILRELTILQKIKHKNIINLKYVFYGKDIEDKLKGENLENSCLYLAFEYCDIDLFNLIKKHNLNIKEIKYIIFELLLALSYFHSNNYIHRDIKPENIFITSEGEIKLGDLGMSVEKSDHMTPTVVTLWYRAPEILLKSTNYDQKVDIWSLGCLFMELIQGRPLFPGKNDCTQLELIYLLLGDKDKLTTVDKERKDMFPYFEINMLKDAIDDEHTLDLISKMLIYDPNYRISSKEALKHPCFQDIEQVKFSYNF

For the compound `COc1cccc2c(NN=Cc3cccc(Cl)c3)cc(C)nc12`, the values for the growth inhibition in assay [1] and in assay [4] were 75% (active) and 101% (active), respectively. In addition, the inhibition in assay [2] was 3%; in assay [3] it was 2%. In addition, the result in assay [5], in assay [6], in assay [7] and in assay [8] was inactive.
As to `CCNCc1ccc(-c2cc3ncnc(Nc4ccc(OCc5cccc(F)c5)c(Cl)c4)c3s2)[nH]1`, the values for the growth inhibition in assay [1] and in assay [4] were 74% (active) and 103% (active), respectively. In addition, the inhibition in assay [2] was 22%; in assay [3] it was 6%. Moreover, the result in assay [5], in assay [6], in assay [7] and in assay [8] was inactive.
`N=C(N)c1ccc(C(=O)Nc2cccc(C(=N)N)c2)cc1`: the growth inhibition in assay [1] was 82% (active); in assay [4], 88% (active). The inhibition in assay [2] is 13%; in assay [3] it was -2%. For the same compound, the outcome in assay [5], in assay [6], in assay [7] and in assay [8] was inactive.
Regarding `COc1cc(NC(=O)N2CCc3ccc(OCCN4CCCCC4)cc32)cc(C(F)(F)F)c1`, the growth inhibition in assay [1] is 93% (active); in assay [4] it was 101% (active). The values for the inhibition in assay [2] and in assay [3] were 9% and 6%, respectively. For the same compound, the result in assay [5], in assay [6], in assay [7] and in assay [8] was inactive.
In the case of `O=C(/C=C/c1ccc(Br)cc1)NCCCCCN1CCC(c2c[nH]c3ccccc23)CC1`, the growth inhibition in assay [1] is 19%; in assay [4], 99% (active). Further, the inhibition in assay [2] is 73% (active); in assay [3], -2%. Moreover, the outcome in assay [5], in assay [6], in assay [7] and in assay [8] was inactive.
For `CN(Cc1cccc(C#N)c1)C1CCN(c2cc(NC(=O)c3cccc(F)c3)ccn2)CC1`, the growth inhibition in assay [1] is 15%; in assay [4], 98% (active). Further, the inhibition was -1% in assay [2] and -3% in assay [3]. Also, the outcome in assay [5], in assay [6], in assay [7] and in assay [8] was inactive.
In the case of `CC(C)C[C@@H](C(=O)N[C@@H](CCCCNC(=O)OCc1ccccc1)C(=O)Nc1nccs1)[C@H](C)N(O)C=O`, the growth inhibition in assay [1] is 98% (active); in assay [4], 99% (active). The inhibition is -2% in assay [2] and 8% in assay [3]. Moreover, the result in assay [5], in assay [6], in assay [7] and in assay [8] was inactive.
With `CCCCN1CCCN(Cc2cccc(NC(=O)c3ccc(-c4ccccc4)cc3)c2)CC1`, the values for the growth inhibition in assay [1] and in assay [4] were 8% and 92% (active), respectively. The inhibition was 19% in assay [2] and 5% in assay [3]. Besides, the outcome in assay [5], in assay [6], in assay [7] and in assay [8] was inactive.
Consider `CCN(CCCN1CCCCC1)c1cc(C)nc(Nc2ccc(F)c(C(F)(F)F)c2)n1`, for which the results for the growth inhibition in assay [1] and in assay [4] were 93% (active) and 100% (active), respectively. The inhibition is 32% in assay [2] and 0% in assay [3]. In addition, the result in assay [5], in assay [6], in assay [7] and in assay [8] was inactive.
On to `COc1cccc2cc(C(=O)N[C@@H](CC(C)C)C(=O)Nc3cc(F)ccc3Br)oc12`, for which the growth inhibition was 45% in assay [1] and 87% (active) in assay [4]. In addition, the figures for the inhibition in assay [2] and in assay [3] were 7% and -1%, respectively. The result in assay [5], in assay [6], in assay [7] and in assay [8] was inactive.
Regarding `OCc1ccc(-c2cncc(Nc3ccc(F)c(Cl)c3)c2)cc1`, the growth inhibition is 99% (active) in assay [1] and 92% (active) in assay [4]. For the same compound, the results for the inhibition in assay [2] and in assay [3] were 2% and -2%, respectively. Further, the outcome in assay [5], in assay [6], in assay [7] and in assay [8] was inactive.
With `O=S(=O)(c1cccc(C(F)(F)F)c1)N1CCC(CO)(Cc2cccc(C(F)(F)F)c2)CC1`, the growth inhibition was 79% (active) in assay [1] and 100% (active) in assay [4]. For the same compound, the inhibition in assay [2] is 3%; in assay [3], 0%. Besides, the outcome in assay [5], in assay [6], in assay [7] and in assay [8] was inactive.
`O=C(NCc1ccccc1)Nc1ccc(-c2ccc(-c3nc4ccc(C(F)(F)F)cc4[nH]3)cc2)cc1`: the figures for the growth inhibition in assay [1] and in assay [4] were 23% and 99% (active), respectively. Moreover, the inhibition in assay [2] was 40%; in assay [3], 4%. Further, the result in assay [5], in assay [6], in assay [7] and in assay [8] was inactive.
As to `COc1c(F)ccc2ncc(Cl)c(CCN3CCC(NCc4ccc5c(n4)NC(=O)CS5)CC3)c12`, the growth inhibition in assay [1] is 29%; in assay [4], 98% (active). Moreover, the inhibition in assay [2] was 30%; in assay [3] it was 2%. Moreover, the result in assay [5], in assay [6], in assay [7] and in assay [8] was inactive.
Turning to `Cc1cccc2c3c([nH]c12)C1(CCN(CCc2ccccc2)CC1)NC(C(=O)NCc1ccccc1)C3` (stereo not given), the growth inhibition was 52% (active) in assay [1] and 86% (active) in assay [4]. Further, the inhibition in assay [2] is 10%; in assay [3], -9%. For the same compound, the outcome in assay [5], in assay [6], in assay [7] and in assay [8] was inactive.
Regarding `CC(C)C[C@H](NC(=O)c1cc2ccccc2s1)C(=O)N[C@H]1CCN(Cc2ccc(OC[C@@H]3CCCN3C)c(Cl)c2)C1`, the growth inhibition was 81% (active) in assay [1] and 101% (active) in assay [4]. The inhibition in assay [2] is 83% (active); in assay [3] it was -4%. Further, the outcome in assay [5], in assay [6], in assay [7] and in assay [8] was inactive.
As for `Cc1cc(-c2ccc(NC(=O)N3CCc4cc(Cl)c(N5CCN(C)CC5)cc43)cc2)ccc1C#N`, the values for the growth inhibition in assay [1] and in assay [4] were 83% (active) and 101% (active), respectively. Also, the inhibition in assay [2] was 100% (active); in assay [3], -2%. Further, the result in assay [5], in assay [6], in assay [7] and in assay [8] was inactive.
As to `COc1cccc(NC(=O)CSc2nc(-c3ccccc3Cl)ns2)c1`, the growth inhibition was 100% (active) in assay [1] and 99% (active) in assay [4]. Besides, the results for the inhibition in assay [2] and in assay [3] were 7% and 2%, respectively. Besides, the result in assay [5], in assay [6], in assay [7] and in assay [8] was inactive.
Take `CC(C)C[C@H](Nc1ccnc(NCC2CCCCC2)n1)C(=O)Nc1ccccc1`: the growth inhibition in assay [1] was 42%; in assay [4], 87% (active). Further, the inhibition in assay [2] was 6%; in assay [3], 2%. For the same compound, the result in assay [5], in assay [6], in assay [7] and in assay [8] was inactive.
For `CN1CCC(NCc2ccc(-c3cccc(-c4nc5ccccc5[nH]4)c3)cc2)CC1`, the growth inhibition in assay [1] is 96% (active); in assay [4], 100% (active). The inhibition is 50% (active) in assay [2] and -5% in assay [3]. In addition, the outcome in assay [5], in assay [6], in assay [7] and in assay [8] was inactive.
